Assay outcomes as filed in PubChem BioAssay.
Shiga toxin inh = A qHTS for Small Molecule Inhibitors of Shiga Toxin | 290,000 tested, 9.2% active | Vero cells, Shiga toxin protein synthesis inhibition reporter | inhibition, % at 38.7 µM; in the data active means inhibition mostly above about 28%, no sharp cut-off; inactive means mostly below about 43%
CHX counter = Cycloheximide Counterscreen for Small Molecule Inhibitors of Shiga Toxin; cell reporter, cycloheximide protein synthesis inhibition counterscreen; max response, %; 300,000 tested, 12% active; in the data active means max response mostly above about 13%, no sharp cut-off; inactive means mostly below about 14%; further: read at 38.3 µM for the half of the compounds with a filed dose
NS1 function inh = qHTS Assay for Inhibitors of Influenza NS1 Protein Function; Potency, µM (titrated, usually from 46.1 µM); 270,000 tested, 0.4% active; AID 2326, 2010; further: actives are rising curves; nearly all actives have a fitted effect of over 50% in size
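Growth recovery, yeast-based: influenza A NS1 expressed in S. cerevisiae causes slow growth, and suppressors are detected by OD600. The parent strain without NS1 is used as positive control.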
SARS PLpro yeast = qHTS of Yeast-based Assay for SARS-CoV PLP | S. cerevisiae expressing SARS-CoV PLpro, growth rescue | Potency, µM (doses to about 32.9 µM), actives largely listed as activators | 330,000 tested, 0.19% active | AID 485353, 2010; further: nearly all actives have a fitted effect of over 55% in size
Hits are given with their value; . = inactive; ? = inconclusive; / = no result shown; + = active, no number. Most compounds without a hit are left out; they make up all but 12% or so of the library. Unless noted, the call rests on the fitted dose curve.

SMILES	Shiga toxin inh	CHX counter	NS1 function inh	SARS PLpro yeast
CC1=C(Nc2ccc(C(=O)O)cc2)C(=O)c2ccccc2C1=O	.	.	.	.
CCOC(=O)C1=C(C)NC(C)=C(C(=O)OC)C1c1cccc([N+](=O)[O-])c1 (stereo not drawn)	.	.	.	.
COC(=O)N/N=C/c1ccc([N+](=O)[O-])s1	.	.	.	.
CC(=O)c1c(C)nc(-c2ccccc2)nc1N	58.5	29.3	.	.
O=C(Nc1nnc(C2CC2)s1)C1COc2ccccc2O1 (stereo not drawn)	.	34	/	.
O=C(N/N=C/c1cccs1)c1cccnc1	.	.	.	.
Cn1ccc(C(=O)OCC(=O)Nc2ccccc2Cl)n1	.	.	.	.
CN(Cc1cnn(C)c1)Cc1nc(COc2ccccc2)no1	.	14	.	.
O=C(NCCc1ccc(Cl)cc1)C1CCN(c2ncccn2)CC1	.	.	.	.
O=C(N/N=C/c1cccs1)c1ccc(-n2cccc2)cc1	.	22	.	.
COc1c(C)cc(C(=O)C2CCCN(C(=O)c3cc4nc(C)cc(C)n4n3)C2)cc1C (stereo not drawn)	25	.	.	.
O=C1/C(=C/c2cccs2)SC(=S)N1CC(=O)N1CCCCC1CCO (stereo not drawn)	.	14.8	.	.
c1ccc(Nc2nnc(SCc3cccc4ccccc34)s2)cc1	.	.	.	.
COc1cccc(Nc2nc(-c3cccnc3)cs2)c1	57.3	52.9	.	.
O=C(COC(=O)c1cccnc1Nc1ccccc1F)NC1CC1	.	14	.	/
CC(=O)c1ccc(C2CC34CNS(=O)(=O)C3CC2O4)cc1 (stereo not drawn)	.	.	/	/
c1csc(C2=NNC(=NC3CCCCC3)SC2)c1	75	37	/	.
CC(C)OC(=O)NCCOC(=O)Nc1ccc(Cl)cc1	.	.	.	.
COc1ccccc1CCNC(=O)NC1CCCCC1	.	18	.	.
COc1ccc(C2NC(=S)NC(O)(C(F)(F)F)C2C(=O)c2cccs2)cc1 (stereo not drawn)	.	.	.	.
CN(C)c1ccc(/C=C(\C#N)C(=O)c2ccccc2)cc1	.	14	.	.
COc1ccc(CC(=O)O/N=C(\N)Cc2ccc(OC)c(OC)c2)cc1	.	.	.	.
COC(=O)c1ccc2[nH]ccc2c1	.	.	.	.
Cc1ccc(N/C=C(/C#N)c2ccsc2)cc1C	87	42	.	/
CSc1nc2ccc(NC(=O)C3=NNC(=O)CC3)cc2s1	.	16.5	.	.
SMILES	Shiga toxin inh	CHX counter	NS1 function inh	SARS PLpro yeast
COc1ccc(NC(=O)CN2C(=O)NC3(CCCc4ccccc43)C2=O)c(OC)c1 (stereo not drawn)	/	/	/	.
C/C(=C\C(=O)c1ccc(Cl)cc1)Nc1ccc(N2CCOCC2)cc1	.	.	.	.
COc1ccc(Cc2noc(-c3ccccc3)n2)cc1OC	.	.	/	.
c1ccc(-n2ncc3c2ncn2nc(-c4ccco4)nc32)cc1	45.6	38.0	.	.
O=C(CNC(=O)c1ccccn1)N/N=C/c1ccc2c(c1)OCO2	100	42	/	.
COc1ccccc1OCCSc1nc(N)cc(N)n1	+	.	.	.
COc1ccc(/C=N/Nc2cc(C)nc(N)n2)cc1	67	32	.	.
O=C(/C=C/c1cccc(Br)c1)c1ccc2c(c1)OCO2	62	25	.	.
Cc1ccc(C)c(C(=O)COC(=O)c2n[nH]c3ccccc23)c1	/	/	/	.
O=C(COc1coc(CN2CCCc3ccccc32)cc1=O)Nc1cccc([N+](=O)[O-])c1	/	/	/	.
COc1cc(-c2nc3ccccc3s2)ccc1O	80	45	.	.
COc1ccc2c(c1OC)C(=O)N(c1nccs1)C2	.	34	.	.
N#Cc1nc(-c2ccc(OCc3ccccc3)cc2)oc1NCCCn1ccnc1	.	.	.	.
Cc1ccc(NC(=O)Nc2ccccc2CC[N+](=O)[O-])cc1	.	16	/	.
CC(C)N(C(=O)CSc1ccc(S(=O)(=O)N2CCCCC2)cn1)c1ccccc1	/	/	/	.
O=C(Cn1cc(C(F)(F)F)cc(Cl)c1=O)Nc1cc(Cl)cc(Cl)c1	.	.	/	.
O=C(Nc1nnc(-c2ccc(F)cc2)s1)c1ccco1	.	.	.	.
N#C/C(C(N)=O)=C1/SC=C(c2ccccc2)N1c1ccccc1	.	.	.	.
S=C(NN=C1C2CC3CC(C2)CC1C3)Nc1ccccc1	146.0	52.8	.	.
